Screening data deposited in PubChem BioAssay by several laboratories.
YopH inh: YopH tyrosine phosphatase inhibitors, primary screen, biochemical, fluorescence Ex485/Em525; 140,000 compounds, 0.16% hits; YopH tyrosine phosphatase [Yersinia enterocolitica]; inhibition, % (no concentration beside the values); in the data active means inhibition above about 50%
RmlC RmlD mix: RmlC and RmlD coupled enzyme inhibitors, primary screen, biochemical, 384-well, compound mixtures, retest. inhibition, % at 5.5 µM. AID 1532, 2009. RmlC/RmlD coupled enzyme inhibition, 384-well mixture HTS. 110,000 compounds, 0.39% hits; in the data active means inhibition above about 30%, passing the limit was not always enough
RmlCD fluor art: counter-screen for RmlC/RmlD inhibitors: fluorescence artifact, dose response, artefact control, biochemical | 360 compounds, 96% hits | RmlC/RmlD assay fluorescence artifact counter-screen | calls only | AID 1696, 2009 | shares compounds with RmlC RmlD mix; call rule not given here;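 further: compound alone with no enzyme and no substrates present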
* marks the source's active call; other numbers are inactive results; i = inactive; ? = inconclusive; / = no result given; + = active, no number. The list is not random: actives were taken first. Their share in the collection is about 0.44%.

SMILES	YopH inh	RmlC RmlD mix	RmlCD fluor art
CN(C(=O)Nc1ccccc1)C1CCS(=O)(=O)C1 (stereo not drawn)	-9	-13	/
CCOC(=O)c1c(N)n(CCCOC(=O)c2ccco2)c2nc3ccccc3nc12	-30	34*	+
COc1ccc2c3c(cccc13)N(C)N=C2C	25	/	/
Cc1cc2c(C)c(C)c(=O)[nH]c2cc1N	-7	45*	+
CCCCC1=CC2=CC(=O)C(C)(OC(=O)c3ccc(Cl)nc3)C(=O)C2=CO1 (stereo not drawn)	/	12	/
COc1ccc(-c2c(C(C)=O)c(C)nc3sc4c(=N)n(N)cnc4c23)cc1	-20	/	/
Cn1c(-c2ccccc2)cc2c3no[n+]([O-])c3ccc21	-45	-5	/
CCNc1nc(NCC)n2c(SC(C(=O)Nc3cc(Cl)cc(Cl)c3)c3ccccc3)nnc2n1 (stereo not drawn)	-17	/	/
O=C(CSc1nnc(-c2ccccc2)o1)n1c2c(c3ccccc31)CCCC2	56*	-8	/
Nc1ccc2nc(-c3ccc(Cl)cc3)[nH]c2c1	0	9	/
CCOC(=O)N1CCN(C(=O)COc2cc(=O)n(CC)c3ccccc23)CC1	-30	0	/
CCC(C)NC(=O)c1ccc(CS(=O)(=O)Cc2ccc(Cl)cc2)o1 (stereo not drawn)	-1	6	/
COC(=O)N(NC(=O)C(O)(CCC(C)C)CCC(C)C)c1ccccc1	70*	/	/
N#Cc1c(-c2ccco2)cc(-c2cccnc2)nc1N	-51	?	/
COC(=O)[C@@H]1C[C@@]2(O)[C@@H](O)[C@@H](O)[C@@H](O)C[C@H]2N1Cc1cc(OC)cc(OC)c1	/	-12	/
Fc1ccc(Cn2ccc(-c3cnc(-c4ccccc4)s3)n2)cc1	-19	-9	/
O=C(c1ccc2c(c1)OCO2)N(Cc1ccco1)C1(C(=O)NC2CCCCC2)CCCCC1	-3	2	/
Cc1ccnc(SCC(=O)Nc2sc3c(c2C#N)CCC(C(C)(C)C)C3)n1 (stereo not drawn)	1	7	/
C=CCOC(=O)C1=C(C)NC2(O)c3ccccc3C(=O)C12O (stereo not drawn)	78*	2	/
CCOC(=O)N/N=C/c1ccc(N(CC)CC)cc1O	-26	/	/
COc1ccc(C2NC(=O)c3sc4nc(C)c(C(C)=O)c(-c5ccc(Cl)cc5)c4c3N2)cc1 (stereo not drawn)	-33	52*	+
O=C(O)c1cc(-c2ccco2)nc2ccccc12	-22	54*	+
Cn1c(SCC(=O)n2c3c(c4ccccc42)CCCC3)nnc1-c1ccccc1	5	0	/
Cc1[nH]n(-c2ccccc2)c(=O)c1C(C[N+](=O)[O-])c1ccc(Cl)cc1 (stereo not drawn)	76*	/	/
Cc1cc(C)nc(-n2c(Nc3ccccc3)cc(=O)c3c(C)n(-c4ccccc4)c(=O)nc32)n1	-34	/	/
SMILES	YopH inh	RmlC RmlD mix	RmlCD fluor art
O=C1N[C@@H](Cc2cn(S(=O)(=O)c3ccc([N+](=O)[O-])cc3)c3ccccc23)C(=O)N[C@H]1Cc1ccccc1	/	-4	/
COC(=O)c1c(N)n(-c2ccc(NC(C)=O)cc2)c2nc3ccccc3nc12	44	64*	+
Cc1nc2ccccn2c1/C(O)=C1\C(=O)C(=O)N(CCCN(C)C)C1c1ccc(F)cc1 (stereo not drawn)	-26	/	/
Cc1cc2oc(=O)c3c(c2cc1OC(=O)c1ccco1)CCCC3	-13	-48	/
COC(=O)c1ccc(-c2sc3nc(N4CCOCC4)c4c(c3c2N)CCCC4)o1	-2	116*	+
CCN(CC)C(=O)c1cc2c(=O)n3ccccc3nc2s1	-20	27	/
COC(=O)c1cc(C(C)=O)n2ccccc12	11	-10	/
COc1ccccc1Oc1c(C)oc2c(CN3CCN(C)CC3)c(O)ccc2c1=O	-22	/	/
Cc1oc2c(c1C(=O)c1ccc(Cl)cc1)C(=O)C(=O)c1ccccc1-2	6	/	/
CCOC(=O)c1nn(-c2ccc(Cl)cc2)c2nc(CC)c(C#N)c(=O)n12	-19	85*	+
COc1ccc(C(=O)N/N=C/c2ccc3cccc(OCc4ccccc4)c3n2)cc1	-24	-69	i
O=C(/C(=C(\[O-])c1ccccc1)[n+]1ccc2ccccc2c1)c1ccccc1	69*	/	/
N#Cc1c(-c2ccco2)cc(-c2ccccn2)nc1N	-11	46*	+
N#CCSc1nc2c(cc1C#N)CCCC2	-39	0	/
Cc1ccccc1N=CC=C1OC(C)(C)C(C)(C)O1	-28	/	/
COc1ccc(Oc2c(C)oc3c(CN(C)C)c(O)ccc3c2=O)cc1	-3	23	/
O=C(N/N=C/c1ccc2cccc(OCc3ccccc3)c2n1)c1ccc(Br)cc1	-17	-317	/
CC(=O)Oc1cc2oc(=O)c3c(c2cc1Cl)CCC3	-28	/	+
Cc1ccc(C2OC34CCCCCC3C(C#N)(C(=N)O4)C2(C#N)C#N)cc1 (stereo not drawn)	-8	/	/
O=C(C1=NNC2C(=O)N(c3ccccc3)C(=O)C12)c1nc(Cl)ccc1Cl (stereo not drawn)	-39	/	/
Cc1[nH]c2ccccc2c1C(=O)COC(=O)c1c(-c2c(F)cccc2Cl)noc1C	-15	/	/
O=c1cc(C(F)(F)F)c2sc(N3CCCCC3)nc2[nH]1	-46	65*	+
CC(C)(C)C(=O)[C@@H]1[C@@H]2C(=O)N(C3CCCCC3)C(=O)[C@@H]2[C@H]2c3ccccc3C=CN12	-7	/	/
CCCCCCOc1ccc(NC(=O)CC2C(=O)N(CC)C(=S)N2Cc2ccco2)cc1 (stereo not drawn)	-7	/	/
CCN(CC)S(=O)(=O)c1cc(C(=O)OCC(=O)NC(=O)c2cccn2C)ccc1C	-15	/	/
SMILES	YopH inh	RmlC RmlD mix	RmlCD fluor art
COc1cccc(/C=N/NC(=O)c2cc3c(OC)cccc3[nH]2)c1OC	-11	/	/
COc1ccc(C(=O)Nc2cccc(-c3cc4ccccc4oc3=O)c2)cc1[N+](=O)[O-]	-6	/	/
COc1cc(OC)cc(-c2nn[nH]n2)c1	-34	/	/
CCOc1ccc(C2OC34CCCCC3C(C#N)(C#N)C2(C#N)C(=N)O4)cc1OC (stereo not drawn)	-23	+	+
NNC(=O)c1cnn(Cc2ccccc2)c1N	-3	2	/
CC1(C)CC(=O)C=C(Nc2cccc(O)c2)C1	-42	-10	/
